The values that follow come from the OligoGym collection.
Also: reference of the scale not given here.

The target in one test is ACSL3. Put plainly: pooled miR-30 sensor sort-seq; sequence = guide strand. The note with it: shRNA.
ATACTGTCCAAGAATAACCTTT displayed a sensor-assay potency score (higher = more potent) of -0.208.
Same read-out and setting: under AATCTTTAAGCATCCATCGGGT stands -0.577.
In the case of TAAAGTATCACATCCAGGGTAT, the sensor-assay potency score (higher = more potent) was determined as 0.0296.
The sequence TAATTTTTGAAGACTGATCTGC came in with a sensor-assay potency score (higher = more potent) of 0.522.
TTATCTAAAGTATCACATCCAG came in with a sensor-assay potency score (higher = more potent) of -0.397.
The same measure, in the same setting: the value for TTTCACAGCAAACTAATGGTGC was -0.648.
TTTAGCTTCATGGTAGATGGTT: the sensor-assay potency score (higher = more potent) worked out at 0.468.
In turn, TATTGTAGTCCCACACTTCGGA displayed a sensor-assay potency score (higher = more potent) of 0.568.

A further test addresses ACSM2A. Described as above. The conditions noted are these: shRNA.
As for TCATGGGACAGGAACTGCGAGG, the sensor-assay potency score (higher = more potent) was -1.14.
Same read-out and setting: under ATGATCTGTACATCATAACAGG stands -1.32; under TTGTCTCGAAGCTTGGCTCGTT, 0.119.

A further test deals with ACSM2B. Described as above. The conditions noted are these: shRNA.
TTGTCTCGAAGTTTGGTTCGTT displayed a sensor-assay potency score (higher = more potent) of 0.313.
Same read-out and setting: the value for TTGATTTTCATTGTCTTGGAAA was -0.899.
On the same count and under the same terms, under TTGGCTGCTGTCTTGTCGGGAT stands -0.364; under TTAATGTAGAGAGTGCGGCTGG, 0.202; under TATCTTTCTTGGGTACTTGTAT, -0.285.
The same measure, in the same setting: the value for TAAACTGGAAATACCCATCTTC was 0.528; that for TTGGTTCGTTGAATTTTCCCTG was 0.266.
Turning to ATAACCTGTACATCATAACAGG, the sensor-assay potency score (higher = more potent) was -1.03.
In turn, TCCTGCTGTAGCAACATCCGGT displayed a sensor-assay potency score (higher = more potent) of -0.567.
Same read-out and setting: under TTTCATTGTCTTGGAAACCATG stands -1.14; under TGACTTCACATGCTGCTGCAGC, -0.423.
Still for that read-out and setting: the value for TTAATGATATCATCTGCCCGTC was -0.544; that for TAACCTGTACATCATAACAGGA was -0.501; that for TTGGGTACTTGTATGGGGCTGT was 0.442.
On to TTTCTCAGACACCAGTAGCTTA, for which the sensor-assay potency score (higher = more potent) was -0.818.

For another test, the target named is ACSM5. The description is as above. The conditions noted are these: shRNA.
The sequence TTGATCACATCGTCGTTTCTTC came in with a sensor-assay potency score (higher = more potent) of 0.51.
Still for that read-out and setting: under TTGAAGAAACAGAAGGGCCGAG stands -0.0546; under AGAATTGATCACATCGTCGTTT, -0.999.
For the sequence ATAACTTTGGCATCAACTCGGG, the sensor-assay potency score (higher = more potent) is -0.475.
With TAACTTTGGCATCAACTCGGGG, the sensor-assay potency score (higher = more potent) was -0.74.
Still for that read-out and setting: the value for TTGATCTCTGCTCCTGTGCCAT was -0.903.
Same read-out and setting: under TTTGACATCTTTAGGGTCGAAG stands -1.09; under TGACTTCGCAATTTACTCCTTT, -0.271; under TTGAAGAATTGATCACATCGTC, 0.691.
In turn, TACTCCTTTGGATCTTTCCAGA displayed a sensor-assay potency score (higher = more potent) of -1.3.
On the same count and under the same terms, under TACAGCTCCACACCAGTCTGGT stands -0.482; under TCCACTTGATCTCTGCTCCTGT, -0.0695.
